Shown are actives, neighbours in structure and some others; about 8.1% of the full set was active somewhere.
Epigenetic reg: epigenetic control regulation, reporter derepression; murine LDR cells, GFP reporter derepression, 30 h; Potency, µM (titrated, usually from 53.9 µM), usual class: activators; 280,000 compounds, 0.2% hits; AID 1865; note: nearly all actives have a fitted effect of over 60% in size
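Derepression of a silenced CMV-GFP reporter in murine LDR cells is scored by enumerating GFP-positive cells with a laser-scanning microplate cytometer after 30 hours of treatment at 37 C.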
PINK1 modulator: modulators of PINK1 expression; 410,000 compounds, 0.2% hits; Potency, µM (top dose mostly 76.6 µM), usual class: activators; PINK1 immunofluorescence, high-content cytometry, 24 h; AID 624263; active = well fitted activation curve with a large enough effect; inconclusive = small, poorly fitted or top-dose-only effect; cell line not stated here; note: nearly all actives have a fitted effect of over 65% in size
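Measures PINK1 amount and localization on or inside mitochondria by immunofluorescence. Stable cells get compounds at 5 concentrations for 24 hours before fixation and staining; CCCP controls included.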
ClpP mod: qHTS Assay for Activators of ClpP | ATP-dependent Clp protease proteolytic subunit (Bacillus subtilis (strain 168)), P80244 | purified B. subtilis ClpP, FRET peptide cleavage, 20 min | Potency, µM (top dose mostly 57.5 µM) | 340,000 compounds, 1.9% hits; active = well fitted falling curve with a large enough effect; inconclusive = small, poorly fitted or top-dose-only effect; inactive = no such curve, though single readings can be large or run the other way; note: the source files actives as falling curves though it sought activators and does not explain the sign; nearly all actives have a fitted effect of over 65% in size
Target sequence (P80244 whole entry, looked up): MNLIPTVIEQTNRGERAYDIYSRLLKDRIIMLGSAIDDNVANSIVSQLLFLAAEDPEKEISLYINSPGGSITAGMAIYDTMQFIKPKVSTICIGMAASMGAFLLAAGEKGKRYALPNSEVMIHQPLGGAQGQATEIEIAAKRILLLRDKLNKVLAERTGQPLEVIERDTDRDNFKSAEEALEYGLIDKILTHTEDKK
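ClpP 10 microg/mL final, pH 8 Tris/KCl buffer with BSA, glycerol, Tween-20; compound pinned in; FRET-FV substrate; RT 20 min; Ex320/Em430; ΔFRET vs ADEP 5.8 microM, DMSO, no enzyme.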
Sfp PPTase inh: inhibitors of Bacillus subtilis Sfp phosphopantetheinyl transferase | Q9F4F7 | Biochemical Sfp PPTase activity, qHTS | Potency, µM, most hits filed as inhibitors | 310,000 compounds, 3.5% hits;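 note: the enzyme is Sfp with the accession as filed and its product quenches rhodamine fluorescence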
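Buffer: 50 mM Hepes-Na pH 7.6, 10 mM MgCl2, 0.01% Nonidet P-40, 0.01% BSA. Enzyme 15 nM, pre-exposed to compound 15 min; substrates then added and fluorescence change tracked over 30 min.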
VP16 counter: Gal4-VP16 reporter inhibition counter-screen | Drosophila S2 Gal4-VP16 UAS-luciferase, luminescence, 20 h | 310,000 compounds, 3.5% hits | Potency, µM (doses to about 53.6 µM), most hits filed as inhibitors | AID 2546;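 note: Gal4-VP16 expression switched on by copper sulfate through the metallothionein promoter; nearly all actives have a fitted effect of over 50% in size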
RORg inh: blocks mouse ROR gamma transcriptional activity | 310,000 compounds, 5.4% hits | P51450 | Drosophila S2 Gal4-RORgamma UAS-luciferase reporter, 20 h | Potency, µM (titrated, usually from 53.6 µM), actives largely listed as inhibitors | AID 2551; note: nearly all actives have a fitted effect of over 60% in size
Target sequence (P51450 whole entry, looked up, the tested form may be a part): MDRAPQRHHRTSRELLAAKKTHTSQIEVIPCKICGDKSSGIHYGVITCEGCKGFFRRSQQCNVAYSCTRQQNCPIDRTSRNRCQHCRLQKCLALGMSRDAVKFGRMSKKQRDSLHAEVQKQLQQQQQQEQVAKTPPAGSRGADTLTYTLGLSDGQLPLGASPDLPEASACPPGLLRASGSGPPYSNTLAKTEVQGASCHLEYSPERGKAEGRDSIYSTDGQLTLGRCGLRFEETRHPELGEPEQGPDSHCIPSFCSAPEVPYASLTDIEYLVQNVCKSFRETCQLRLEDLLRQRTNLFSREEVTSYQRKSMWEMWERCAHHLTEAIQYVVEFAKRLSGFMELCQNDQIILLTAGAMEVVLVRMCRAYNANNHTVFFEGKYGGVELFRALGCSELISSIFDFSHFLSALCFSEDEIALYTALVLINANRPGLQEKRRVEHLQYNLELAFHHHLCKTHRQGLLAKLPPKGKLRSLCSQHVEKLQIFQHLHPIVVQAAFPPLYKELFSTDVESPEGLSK
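Read-out: Photinus luciferase luminescence; inhibitors lower reporter signal. Insect Schneider cells with Gal4-ROR gamma fusion under metallothionein promoter, UAS reporter; 700 uM final copper sulfate induction, 20 hr, ambient temperature.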
Hits are given with their value; – = inactive; ? = inconclusive; · = no result given; ! = not active in a repeat; [ ] = remark or other dose. Unless noted, calls come from the whole dose curve; as a rule, active = well fitted curve in the direction sought with a large enough effect; inconclusive = small, poorly fitted or top-dose-only effect, or another doubt; inactive = no such curve, though single readings can be large; an effect the other way counts as inactive or inconclusive.

SMILES	Epigenetic reg	PINK1 modulator	ClpP mod	Sfp PPTase inh	VP16 counter	RORg inh
O=C(O)c1ccc(N=Nc2c(O)[nH]c3ccccc23)cc1	–	–	·	–	35µM	?
COC(=O)C(C(C)=O)C1c2ccccc2C=C(C)N1C(=O)OC (stereo unspecified)	·	·	·	–	·	·
CC1(C)Cc2c(cnn2-c2ccc(F)cc2)C(NC(=O)CN2CCCCC2=O)C1 (stereo unspecified)	·	–	–	–	16µM	3.5µM
CCN(CC)CCCNc1ncnc2c1cnn2-c1ccc(C)c(C)c1	–	–	–	·	·	·
O=C(NCCc1ccccc1)c1cnc2sc(N3CCOCC3)nn2c1=O	–	–	10µM	·	·	·
COc1cc2cc(CN(C(=O)NC3CCCCC3)C3CCCC3)c(=O)[nH]c2cc1OC	–	–	25µM	–	–	–
COc1cc(/C=C/c2ccc3c(Br)cc(Br)c(O)c3n2)ccc1O	?	?	–	–	0.32µM	0.4µM
CCCC[C@@H]1CNC(=S)N1CCc1cccc2ccccc12	–	–	–	–	4.5µM	1.6µM
CCOc1ccc(-c2nc(CNC(=O)NC3CCCCC3)c(C)o2)cc1	–	–	–	·	·	·
O=c1[nH]c2cc3c(cc2cc1CN(Cc1nnnn1C1CCCC1)C1CCCC1)OCCO3	–	–	32µM	–	–	–
CCc1cc2c(nc1CC)CCN(CC/C(C)=N/O[C@@H](C)CN1CCCc3nc(C)c(C)cc31)C2	–[10.1 µM]	·	·	–	–[10 µM]	–[10 µM]
COc1ccc(C(=O)COC(=O)c2ccc(Cl)nc2)c(OC)c1	·	–	–	·	·	·
O=C(NCCO)c1ccc(Cc2nc3ccccc3[nH]2)cc1	–	·	·	·	·	·
Cc1c(C(=O)Nc2nc3ccccc3[nH]2)oc2c(Cl)cccc12	–	–	·	–	6.3µM	–
CCOc1ccc(C(=O)Oc2c(Sc3ccccc3)c(C)nn2C(C)(C)C)cc1OCC	–	–	–	·	·	·
CCC/C(=N\NC(=O)c1ccco1)c1ccc(Cl)s1	·	–	–	–	18µM	11µM
CN(C)CCOc1ccccc1C(C)(C)C	–	–	–	79µM	–	–
O=C(O)C1C2C=CC(O2)C1C(=O)Nc1ccccc1C(F)(F)F (stereo unspecified)	–	–	–	28.2µM	?	–
CCc1ccccc1NC(=O)Cn1c(=O)n(CC(=O)NCCc2ccccc2)c(=O)c2ccccc21	–	–	–	·	·	·
Cc1cc(C)n2nc(C(=O)NCC3Cc4cccc(-c5ccc(S(C)(=O)=O)cc5)c4O3)cc2n1 (stereo unspecified)	·	–	·	·	·	·
CC(C)(C)c1ccc(C(=O)NC(=S)Nc2nc3c(s2)CCCC3)cc1	–	–	·	–	4.5µM	1.8µM
CCCCCC(=O)N/N=C/c1ccc([N+](=O)[O-])o1	–	–	–	–	–	–
CC(C)(C)NC(=O)c1ccc2nc(CCc3ccccc3)oc2c1	–	–	–	·	·	·
CCOc1ccccc1NC(=O)c1cc2ccccc2oc1=O	·	–	–	–	–	–
O=C(COC(=O)CNC(=O)c1ccccc1)NCCc1ccccc1	–	–	·	–	–	10µM
SMILES	Epigenetic reg	PINK1 modulator	ClpP mod	Sfp PPTase inh	VP16 counter	RORg inh
Cc1ccc(CCNC(=O)c2cc(-c3ccncc3)nc3ccccc23)cc1	–	–	–	–	–	–
CCN(CC(=O)Nc1ccc(OC)cc1)C(=O)c1oc2c(Cl)cccc2c1C	·	–	·	·	·	·
CCOC(=O)c1ccc(-n2c(CN3CCC(O)CC3)nc3ccc([N+](=O)[O-])cc3c2=O)cc1	–	–	–	18µM	–	–
Cc1ccc(NC(=O)c2cc(N3C(=O)C=CC3=O)ccc2Cl)cc1C	–	–	–	14.1µM	7.94µM	?
Cc1cc(C)cc(N2CCn3c2nc2c3c(=O)n(Cc3ccc(Cl)cc3)c(=O)n2C)c1	–	–	–	·	·	·
CC(C)CN1C(=O)c2ccc(NC(=O)c3ccco3)cc2C1=O	–	–	·	–	?	?
COc1ccc(NC(=O)CN(C)CC(=O)c2[nH]c(C)c(C(C)=O)c2C)cc1	·	–	–	·	·	·
O=C(CCCCn1c(=O)c2ccccc2n(Cc2ccc(Cl)cc2)c1=O)NCc1ccccc1Cl	–	–	–	·	·	·
O=c1c2ccccc2[nH]c(=S)n1Cc1cccnc1	–	–	–	–	?	?
Cc1cc([N+](=O)[O-])ccc1-c1ccc(C2Nc3ccccc3C(=O)N2O)o1 (stereo unspecified)	–	?	–	–	0.71µM	?
COc1ccc(-c2nnc(-c3ccc(N)cc3)o2)cc1	–	–	28.2µM	–	–	–
NS(=O)(=O)c1ccc(NC2=CC(=O)C(=O)c3ccccc32)cc1	·	–	·	–	?	10µM
Cc1cc(C(=O)N/N=C\c2cc(C(C)(C)C)c(O)c(C(C)(C)C)c2)n[nH]1	·	–	·	–	3.55µM	6.31µM
COc1ccc(N(C(=O)c2ccc(OC)c(OC)c2)S(=O)(=O)c2ccc(Cl)cc2)cc1	–	–	–	·	·	·
CC(C)(C)c1csc(N/N=C/c2ccc(O)cc2)n1	·	–	–	–	1µM	0.56µM
CC(C)(C)C#CCn1c(/C=[N+](\[O-])C2CCCCC2)nc2ccccc21	·	–	–	–	–	10µM
COc1ccccc1Cc1nnc(NC(=O)C2CCN(C(=O)c3ccco3)CC2)s1	·	–	·	45µM	–	–
CCNC(=S)NN=C1CCC(C(C)(C)C)CC1 (stereo unspecified)	–	–	28µM	50µM	–	8.9µM
CC(C)(C)c1ccc(-n2ncc3c2CCCC3NC(=O)CCN2CCCC2=O)cc1 (stereo unspecified)	·	–	–	–	0.89µM	3.5µM
CC(=O)C1=C(C)NC(SCC(=O)c2ccc(F)cc2)=C(C#N)C1c1ccco1 (stereo unspecified)	–	–	–	?	–	–
COc1ccc(OCCN(C)CC(=O)Nc2c(C)cccc2C)cc1	·	–	20µM	–	–	–
CCCC(=O)Nc1cc(OC)c(NC(=S)Nc2ccc(CC)cc2)cc1OC	·	–	·	·	·	·
CCOc1ccccc1CNC(=O)CCc1cn(Cc2ccc(Cl)cc2)c2ccccc12	–	–	–	·	·	·
Cc1cc(C)c(OCCOCCn2c(-c3ccc(Cl)cc3)nc3ccccc3c2=O)c(C)c1	–	–	–	·	·	·
Cc1cc(C)c2c(N)c(C(=O)Nc3nccs3)sc2n1	–	–	35.5µM	–	?	?
NC(=S)N/N=C1\c2ccccc2-c2c(C(=O)O)cccc21	·	–	–	79µM	–	–
CCOc1ccc(C(=O)CC(Sc2ccc(C)cc2)C(=O)O)cc1 (stereo unspecified)	–	–	·	35.5µM	?	4.47µM
COc1ccc(/C=N/NC(=O)c2ccncc2)cc1[N+](=O)[O-]	–	–	–	–	–	–

Source: PubChem BioAssay
